# Assay results: PubChem BioAssay (Tox21)
# Records with an inconclusive call do not appear. A number with no mark means an inactive call. The source made the active and inactive calls. The call rests on the fitted dose curve; in most records, active means well fitted cell-killing curve with a large enough effect in the repeat runs; inconclusive means weak or mixed curves; inactive means flat fitted curve, though single readings scatter.
# Experiment: qHTS RealTime-Glo MT Cell Viability Assay in HepG2 cells - 32 hour (AID 1224877); further: nearly all actives have a fitted effect of over 55% in size
# Conditions: RealTime-Glo luminescence; series mostly up to 76.8 µM; activity change, negative = cytotoxic: at the top concentration
# Source text: U.S. Tox21 Program National Center for Advancing Translational Sciences [NCATS] NIH Chemical Genomics Center [NCGC] U.S. Environmental Protection Agency [EPA] National Institutes of Environmental Health Sciences [NIEHS] National Toxicology Program [NTP] U.S. Food and Drug Administration [FDA] Tox21 Assay Overview: Measure of cell viability is critical in the cell-base assay. Analysis of cell viability is necessary for the characterization of cell responses to cytotoxic drugs and environmental stress. A RealTime-Glo MT Cell Viability Assay to monitor cell viability in real time of continues cell culture during 40 hours of compound treatment was used to screen Tox21 10K library compounds in HepG2 cells. The RealTime-Glo MT Cell Viability Assay is a nonlytic, homogeneous, bioluminescent method to measure cell viability in real time using a simple, plate-based method. The assay involves adding NanoLuc luciferase and a cell-permeant prosubstrate to cells in culture. Viable cells reduce the proprietary prosubstrate to generate a substrate for NanoLuc luciferase. This substrate diffuses from cells into the surrounding culture medium, where it is rapidly used by the NanoLuc Enzyme to produce a luminescent signal. The signal correlates with the number of viable cells, making the assay well suited for cytotoxicity studies.
# Tox21 Assay Protocol Summary: The mixture of HepG2 cell suspension and reagents were dispensed at 600cells/6 ul/well in 1536-well tissue culture treated black solid bottom plates using a Multidrop dispenser. After the assay plates were incubated at a 37 C/5% CO2 incubator for 5 hours, 23 nL of compounds dissolved in DMSO, positive and negative controls was transferred to the assay plate by a pintool work station. The plates were incubated at 37 C for 40 hours. The luminescence intensity were measured at 0h, 8h, 16h, 24h, 32h and 40h time points using ViewLux plate reader during compound treatment.
# On the % scale 0 is the no-effect control and ±100 the full control effect; potency means the concentration at half of the fitted maximal effect.
Compound,"activity change, negative = cytotoxic",Potency
Cc1cc(C)c(C(=O)P(=O)(C(=O)c2c(C)cc(C)cc2C)c2ccccc2)c(C)c1,-1.89%,–
CCCSC(=O)Cl,-2.06%,–
O=C(O)c1cccc(Cl)c1,0.752%,–
Cc1cccc(C#N)c1,2.77%,–
C[N+](=O)[O-],1.28%,–
ClC(Br)Br,0.163%,–
Nc1n[nH]c(N)n1,-2.31%,–
CCC(Cl)[N+](=O)[O-] (stereo not given),-0.746%,–
O=C(CCCN1CCC(n2c(=O)[nH]c3ccccc32)CC1)c1ccc(F)cc1,-6.76% [at 35.3 µM],–
C=C(C)CN(CC)c1c([N+](=O)[O-])cc(C(F)(F)F)cc1[N+](=O)[O-],-4.93%,–
CC(C)CC(N(C)C)C1(c2ccc(Cl)cc2)CCC1 (stereo not given),1.57% [at 35.3 µM],–
CCCSP(=S)(OCC)Oc1ccc(Cl)cc1Cl (stereo not given),-10.2%,–
COC(C)(C)C,-4.54%,–
c1cc[c]([Hg][c]2ccccc2)cc1,-6.02%,–
N#Cc1ccncc1,2.65%,–
CC(C)COP(=O)(OCC(C)C)OCC(C)C,-1.34%,–
CC(C(=O)c1ccccc1)N(C)C (stereo not given),0.417% [at 35.3 µM],–
Oc1c(Cl)cccc1Cl,-3.07%,–
N#CC(Cl)(Cl)Cl,0.056%,–
O=C(NCO)NCO,4.58%,–

Compound,"activity change, negative = cytotoxic",Potency
Nc1cc(Cl)ccc1O,1.69%,–
C1CCC(C2CCCCC2)CC1,-0.634%,–
CCS(=O)(=O)C(C)(C)S(=O)(=O)CC,3.79% [at 35.3 µM],–
CCOP(=S)(OCC)Oc1ncn(-c2ccccc2)n1,-9.26%,–
OC(c1ccc(F)cc1)(c1cncnc1)c1ccccc1Cl (stereo not given),-5.07%,–
ClC(Cl)(Cl)C(Cl)(Cl)Cl,0.42%,–
N#CC(CCc1ccc(Cl)cc1)(Cn1cncn1)c1ccccc1 (stereo not given),–,43.6 µM (active)
N#CC(O)c1ccccc1 (stereo not given),3.7%,–
C[C@]1(O)CC[C@H]2[C@@H]3CCC4=CC(=O)CC[C@]4(C)[C@@]3(F)[C@@H](O)C[C@@]21C,-5.83%,–
Fc1ccc(C2(Cn3cncn3)OC2c2ccccc2Cl)cc1 (stereo not given),-21%,–
Clc1ccccc1N1CCNCC1,0.0562% [at 35.3 µM],–
O=CNC(N1CCN(C(NC=O)C(Cl)(Cl)Cl)CC1)C(Cl)(Cl)Cl (stereo not given),0.626%,–
COc1cc(OC)nc(Oc2cccc(Oc3nc(OC)cc(OC)n3)c2C(=O)O)n1,2.61%,–
CCCCc1c(C)nc(NCC)[nH]c1=O,0.641%,–
CC(C)CC#N,0.268%,–
Cc1cc(C)nc(Nc2ccccc2)n1,1.29%,–
CC(=O)CCc1ccc2c(c1)OCO2,2.37%,–
CC1=C(C(=O)Nc2ccccc2)S(=O)(=O)CCO1,-22.5%,–
CCCCOP(=O)(O)OCCCC,-1.7%,–
Nc1c(Br)cc([N+](=O)[O-])cc1[N+](=O)[O-],-0.673%,–
